Experimental data: the supplement of paper PMC4466140

Each binder was assayed against AgAbp1 (assay: SPOT peptide array binding signal intensity (averaged, normalized) (arbitrary units (background-subtracted, floor 0; scale differs between SH3 domains)); higher = stronger binding of the SH3 domain to the peptide).
Outline: (§1)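 GST-fused SH3 domains, from four yeast species, were produced in E. coli BL21(DE3) and captured on glutathione Sepharose. Membranes of cellulose carrying synthetic 15-mer peptides, in which cysteines had been replaced by serines, were exposed to each domain at 10 μg/ml overnight at 4°C in TBS-based blocking buffer. After anti-GST antibody, an HRP anti-mouse secondary and luminol, spots were imaged and quantified using Genespotter. Binding signal is normalized and background-subtracted spot intensity, averaged over replicates, in arbitrary units that differ between domains.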
With SRYRRPLTLLLLKPF the “SPOT peptide array binding signal intensity” value was 16.

The binders below were run against AgBbc1 in the same assay as above.
Outline: as §1
In the case of SRYRRPLTLLLLKPF, the “SPOT peptide array binding signal intensity” value is reported as 6.

What follows are binders tested against AgBem1-D1 in the same assay as above.
Outline: as §1
For SRYRRPLTLLLLKPF, the “SPOT peptide array binding signal intensity” value was 0.5.

The binders below were run against AgBzz1-D1 in the same assay as above.
Outline: as §1
SRYRRPLTLLLLKPF was tested, and the “SPOT peptide array binding signal intensity” value was 23.

Each binder was assayed against AgBzz1-D2 in the same assay as above.
Outline: as §1
With SRYRRPLTLLLLKPF the “SPOT peptide array binding signal intensity” value was 17.

The binders below were run against AgCyk3 in the same assay as above.
Outline: as §1
SRYRRPLTLLLLKPF was tested, and the “SPOT peptide array binding signal intensity” value was 1.

These binders were tested against AgFus1 in the same assay as above.
Outline: as §1
With SRYRRPLTLLLLKPF the “SPOT peptide array binding signal intensity” value was 965.

The binders below were run against AgHof1 in the same assay as above.
Outline: as §1
In the case of SRYRRPLTLLLLKPF, the “SPOT peptide array binding signal intensity” value is reported as 13.8.

Each binder was assayed against AgHse1 in the same assay as above.
Outline: as §1
For SRYRRPLTLLLLKPF, the “SPOT peptide array binding signal intensity” value was 1270.

Each binder was assayed against AgLsb1 in the same assay as above.
Outline: as §1
For SRYRRPLTLLLLKPF, the “SPOT peptide array binding signal intensity” value was at most 0.

What follows are binders tested against AgLsb4 in the same assay as above.
Outline: as §1
For SRYRRPLTLLLLKPF, the “SPOT peptide array binding signal intensity” value was 270.

These binders were tested against AgMyo5 in the same assay as above.
Outline: as §1
With SRYRRPLTLLLLKPF the “SPOT peptide array binding signal intensity” value was 0.5.

These binders were tested against AgNbp2 in the same assay as above.
Outline: as §1
In the case of SRYRRPLTLLLLKPF, the “SPOT peptide array binding signal intensity” value is reported as 97.5.

What follows are binders tested against AgRvs167 in the same assay as above.
Outline: as §1
With SRYRRPLTLLLLKPF the “SPOT peptide array binding signal intensity” value was 5.17.

Each binder was assayed against AgSho1 in the same assay as above.
Outline: as §1
In the case of SRYRRPLTLLLLKPF, the “SPOT peptide array binding signal intensity” value is reported as 334.

What follows are binders tested against AgSla1-D1-D2 in the same assay as above.
Outline: as §1
For SRYRRPLTLLLLKPF, the “SPOT peptide array binding signal intensity” value was 40.

What follows are binders tested against AgSla1-D3 in the same assay as above.
Outline: as §1
SRYRRPLTLLLLKPF was tested, and the “SPOT peptide array binding signal intensity” value was 4.

Each binder was assayed against CaAbp1-D1 in the same assay as above.
Outline: as §1
With SRYRRPLTLLLLKPF the “SPOT peptide array binding signal intensity” value was 155.

These binders were tested against CaAbp1-D2 in the same assay as above.
Outline: as §1
SRYRRPLTLLLLKPF was tested, and the “SPOT peptide array binding signal intensity” value was 128.

What follows are binders tested against CaBbc1 in the same assay as above.
Outline: as §1
In the case of SRYRRPLTLLLLKPF, the “SPOT peptide array binding signal intensity” value is reported as 38.

These binders were tested against CaBem1-D1 in the same assay as above.
Outline: as §1
For SRYRRPLTLLLLKPF, the “SPOT peptide array binding signal intensity” value was 8.5.

These binders were tested against CaBzz1-D1 in the same assay as above.
Outline: as §1
In the case of SRYRRPLTLLLLKPF, the “SPOT peptide array binding signal intensity” value is reported as 26.5.

Each binder was assayed against CaBzz1-D2 in the same assay as above.
Outline: as §1
In the case of SRYRRPLTLLLLKPF, the “SPOT peptide array binding signal intensity” value is reported as 14.2.

Each binder was assayed against CaCyk3 in the same assay as above.
Outline: as §1
With SRYRRPLTLLLLKPF the “SPOT peptide array binding signal intensity” value was 9.

Each binder was assayed against CaFus1 in the same assay as above.
Outline: as §1
For SRYRRPLTLLLLKPF, the “SPOT peptide array binding signal intensity” value was 1410.

Each binder was assayed against CaHof1 in the same assay as above.
Outline: as §1
SRYRRPLTLLLLKPF was tested, and the “SPOT peptide array binding signal intensity” value was 0.5.

The binders below were run against CaHse1 in the same assay as above.
Outline: as §1
In the case of SRYRRPLTLLLLKPF, the “SPOT peptide array binding signal intensity” value is reported as 80.8.

What follows are binders tested against CaLsb1 in the same assay as above.
Outline: as §1
SRYRRPLTLLLLKPF was tested, and the “SPOT peptide array binding signal intensity” value was 2.5.

The binders below were run against CaLsb4 in the same assay as above.
Outline: as §1
SRYRRPLTLLLLKPF was tested, and the “SPOT peptide array binding signal intensity” value was 37.

These binders were tested against CaMyo5 in the same assay as above.
Outline: as §1
In the case of SRYRRPLTLLLLKPF, the “SPOT peptide array binding signal intensity” value is reported as at most 0.

These binders were tested against CaNbp2 in the same assay as above.
Outline: as §1
SRYRRPLTLLLLKPF was tested, and the “SPOT peptide array binding signal intensity” value was 870.

The binders below were run against CaRvs167 in the same assay as above.
Outline: as §1
SRYRRPLTLLLLKPF was tested, and the “SPOT peptide array binding signal intensity” value was 66.8.

The binders below were run against CaRvs167-3 in the same assay as above.
Outline: as §1
With SRYRRPLTLLLLKPF the “SPOT peptide array binding signal intensity” value was 141.

What follows are binders tested against CaSho1 in the same assay as above.
Outline: as §1
For SRYRRPLTLLLLKPF, the “SPOT peptide array binding signal intensity” value was 493.

These binders were tested against CaSla1-D1-D2 in the same assay as above.
Outline: as §1
For SRYRRPLTLLLLKPF, the “SPOT peptide array binding signal intensity” value was at most 0.

What follows are binders tested against CaSla1-D3 in the same assay as above.
Outline: as §1
SRYRRPLTLLLLKPF was tested, and the “SPOT peptide array binding signal intensity” value was 39.2.

The binders below were run against ScAbp1 in the same assay as above.
Outline: as §1
For SRYRRPLTLLLLKPF, the “SPOT peptide array binding signal intensity” value was 83.

Each binder was assayed against ScBbc1 in the same assay as above.
Outline: as §1
For SRYRRPLTLLLLKPF, the “SPOT peptide array binding signal intensity” value was 2.5.

What follows are binders tested against ScBem1-D1 in the same assay as above.
Outline: as §1
With SRYRRPLTLLLLKPF the “SPOT peptide array binding signal intensity” value was 10.

Each binder was assayed against ScBzz1-D1 in the same assay as above.
Outline: as §1
In the case of SRYRRPLTLLLLKPF, the “SPOT peptide array binding signal intensity” value is reported as 13.

These binders were tested against ScBzz1-D2 in the same assay as above.
Outline: as §1
With SRYRRPLTLLLLKPF the “SPOT peptide array binding signal intensity” value was 74.5.

The binders below were run against ScCyk3 in the same assay as above.
Outline: as §1
For SRYRRPLTLLLLKPF, the “SPOT peptide array binding signal intensity” value was 28.

The binders below were run against ScFus1 in the same assay as above.
Outline: as §1
SRYRRPLTLLLLKPF was tested, and the “SPOT peptide array binding signal intensity” value was 546.

The binders below were run against ScHof1 in the same assay as above.
Outline: as §1
With SRYRRPLTLLLLKPF the “SPOT peptide array binding signal intensity” value was 1.

The binders below were run against ScHse1 in the same assay as above.
Outline: as §1
With SRYRRPLTLLLLKPF the “SPOT peptide array binding signal intensity” value was 2310.

Each binder was assayed against ScLsb1 in the same assay as above.
Outline: as §1
For SRYRRPLTLLLLKPF, the “SPOT peptide array binding signal intensity” value was 12.5.

The binders below were run against ScLsb2 in the same assay as above.
Outline: as §1
SRYRRPLTLLLLKPF was tested, and the “SPOT peptide array binding signal intensity” value was 2.

The binders below were run against ScLsb3 in the same assay as above.
Outline: as §1
SRYRRPLTLLLLKPF was tested, and the “SPOT peptide array binding signal intensity” value was 107.

Each binder was assayed against ScLsb4 in the same assay as above.
Outline: as §1
With SRYRRPLTLLLLKPF the “SPOT peptide array binding signal intensity” value was 31.5.

Each binder was assayed against ScMyo3 in the same assay as above.
Outline: as §1
With SRYRRPLTLLLLKPF the “SPOT peptide array binding signal intensity” value was 0.5.

Each binder was assayed against ScMyo5 in the same assay as above.
Outline: as §1
With SRYRRPLTLLLLKPF the “SPOT peptide array binding signal intensity” value was 0.5.

The binders below were run against ScNbp2 in the same assay as above.
Outline: as §1
In the case of SRYRRPLTLLLLKPF, the “SPOT peptide array binding signal intensity” value is reported as 234.

The binders below were run against ScPex13 in the same assay as above.
Outline: as §1
With SRYRRPLTLLLLKPF the “SPOT peptide array binding signal intensity” value was 1.

What follows are binders tested against ScRvs167 in the same assay as above.
Outline: as §1
In the case of SRYRRPLTLLLLKPF, the “SPOT peptide array binding signal intensity” value is reported as 11.

What follows are binders tested against ScSho1 in the same assay as above.
Outline: as §1
In the case of SRYRRPLTLLLLKPF, the “SPOT peptide array binding signal intensity” value is reported as 648.

The binders below were run against ScSla1-D1-D2 in the same assay as above.
Outline: as §1
With SRYRRPLTLLLLKPF the “SPOT peptide array binding signal intensity” value was 1.

What follows are binders tested against ScSla1-D3 in the same assay as above.
Outline: as §1
SRYRRPLTLLLLKPF was tested, and the “SPOT peptide array binding signal intensity” value was 8.

What follows are binders tested against SpAbp1-D1 in the same assay as above.
Outline: as §1
SRYRRPLTLLLLKPF was tested, and the “SPOT peptide array binding signal intensity” value was 199.

Each binder was assayed against SpBbc1 in the same assay as above.
Outline: as §1
In the case of SRYRRPLTLLLLKPF, the “SPOT peptide array binding signal intensity” value is reported as 6.25.

The binders below were run against SpBzz1-D1 in the same assay as above.
Outline: as §1
SRYRRPLTLLLLKPF was tested, and the “SPOT peptide array binding signal intensity” value was 18.

What follows are binders tested against SpBzz1-D2 in the same assay as above.
Outline: as §1
With SRYRRPLTLLLLKPF the “SPOT peptide array binding signal intensity” value was at most 0.

The binders below were run against SpCyk3 in the same assay as above.
Outline: as §1
With SRYRRPLTLLLLKPF the “SPOT peptide array binding signal intensity” value was 4.

What follows are binders tested against SpHof1 in the same assay as above.
Outline: as §1
With SRYRRPLTLLLLKPF the “SPOT peptide array binding signal intensity” value was 144.

What follows are binders tested against SpHof1-2 in the same assay as above.
Outline: as §1
In the case of SRYRRPLTLLLLKPF, the “SPOT peptide array binding signal intensity” value is reported as 21.8.

These binders were tested against SpHof1-3 in the same assay as above.
Outline: as §1
For SRYRRPLTLLLLKPF, the “SPOT peptide array binding signal intensity” value was 686.

The binders below were run against SpHse1 in the same assay as above.
Outline: as §1
With SRYRRPLTLLLLKPF the “SPOT peptide array binding signal intensity” value was 643.

The binders below were run against SpLsb1 in the same assay as above.
Outline: as §1
SRYRRPLTLLLLKPF was tested, and the “SPOT peptide array binding signal intensity” value was 3.

The binders below were run against SpLsb4 in the same assay as above.
Outline: as §1
SRYRRPLTLLLLKPF was tested, and the “SPOT peptide array binding signal intensity” value was 67.

Each binder was assayed against SpMyo1 in the same assay as above.
Outline: as §1
For SRYRRPLTLLLLKPF, the “SPOT peptide array binding signal intensity” value was 4.5.

Each binder was assayed against SpNbp2 in the same assay as above.
Outline: as §1
In the case of SRYRRPLTLLLLKPF, the “SPOT peptide array binding signal intensity” value is reported as 374.

These binders were tested against SpPex13 in the same assay as above.
Outline: as §1
SRYRRPLTLLLLKPF was tested, and the “SPOT peptide array binding signal intensity” value was 11.5.

These binders were tested against SpRvs167 in the same assay as above.
Outline: as §1
With SRYRRPLTLLLLKPF the “SPOT peptide array binding signal intensity” value was 13.8.

The binders below were run against SpSla1-D1-D2 in the same assay as above.
Outline: as §1
SRYRRPLTLLLLKPF was tested, and the “SPOT peptide array binding signal intensity” value was 5.

Each binder was assayed against SpSla1-D3 in the same assay as above.
Outline: as §1
For SRYRRPLTLLLLKPF, the “SPOT peptide array binding signal intensity” value was 6.5.
